Results filed as inconclusive are left out. A call without a number means that no potency is given here. The source made the active and inactive calls. Calls follow the shape of the dose curve; as a rule, active = well fitted inhibition curve with a large enough effect; inconclusive = small, poorly fitted or top-dose-only effect; inactive = no such curve, though single readings can be large or run the other way. Where a SMILES comes first, the peptide text is derived from it. [ ]: non-standard residue; d: D form. ξ: configuration not given here. ξPhe(βξ-Me) = CC(c1ccccc1)C(N)C(=O)O; GABA = NCCCC(=O)O

The subject of the experiment is Zika virus NS2B-NS3 protease (linked construct). The experiment can be described thus: Primary screen NINDS Rhodamine qHTS for Zika virus inhibitors (AID 1347160). Also: nearly all actives have a fitted effect of over 55% in size. To be noted: purified NS2B-NS3 protease, Rhodamine110 substrate fluorescence; series mostly up to 57.1 µM. In a few lines: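 Each compound, titrated, sat 15 min with 25 nM linked protease before 1.5 microM Rhodamine110 substrate went in. Fluorescence gain over the next 15 min, in pH 8.0 Tris with Tween 20, gave Hill-fitted curves.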
For orientation: In qHTS, concentration-response curves come from the screen itself.
`O=C(O)CCc1cccc(O[C@@H]2O[C@H](CO)[C@@H](O)[C@H](O)[C@H]2O)c1O`: the Potency result is “inactive”.
Regarding `CC(C)CC1NC(=O)C(C(C)c2ccccc2)NC(=O)C(C(C)C)NC(=O)C(C)NC(=O)CCCNC(=O)C(Cc2c[nH]c3ccccc23)NC(=O)C(C)NC1=O` (stereo not drawn) (cyclo([GABA]AV[ξPhe(βξ-Me)]LAW); configuration not given here), the Potency entry is “inactive”.
Next, `CC(C)C1=CC2=CCC3[C@](C)(CCC[C@@]3(C)C(=O)O)C2CC1=O` (some centres not stated): “inactive”; `NCc1c[nH]c(=S)n1C1CCc2c(F)cc(F)cc2C1` (configuration not stated): “inactive”; `C=C[C@@]1(C)CC(=O)C2[C@](C)(O1)[C@@H](OC(C)=O)[C@@H](O)[C@H]1C(C)(C)CCC[C@]21C` (some centres not stated): “inactive”.
With `C=C1CCC2C(C)(COC3OC(COC(=O)CC(=O)O)C(O)C(O)C3O)CCCC2(C)C1CCC1=CCOC1=O` (configuration not stated), the Potency result was “inactive”.
Turning to `C[C@@H]1O[C@@H](O[C@H]2[C@H](O[C@H]3[C@H](O[C@H]4CC[C@@]5(CO)C(CC[C@]6(C)C5CC=C5C7CC(C)(C)C[C@@H](O)[C@]7(C)CC[C@]56C)C4(C)C)O[C@H](C(=O)O)[C@@H](O)[C@@H]3O)OC[C@@H](O)[C@@H]2O)[C@H](O)[C@H](O)[C@H]1O` (some centres not stated), the Potency entry was “inactive”.
In the case of `CC1(C)O[C@]23C[C@H]1C[C@H](OC(=O)c1ccoc1)[C@]2(C)[C@@H](OC(=O)c1ccoc1)CCC3(C)O` (some centres not stated), the Potency entry is “inactive”.
Consider `COc1ccc(/C=C/C(=O)O[C@@H]2[C@@H](O)[C@H](C)O[C@@H](OC3C4C=COC(O[C@@H]5O[C@H](CO)[C@@H](O)[C@H](O)[C@H]5O)C4C4(CO)OC34)[C@@H]2O)cc1OC` (some centres not stated), for which the Potency result is “inactive”.
`COc1ccc([C@@H]2N[C@H](C(=O)O)Cc3c2[nH]c2ccccc32)cc1CN1CCN(c2ccccc2F)CC1`: the Potency entry is “inactive”.
With `CCn1cc(C2=NOC(C(=O)Nc3c(C)n(C)n(-c4ccccc4)c3=O)C2)c(C)n1` (configuration not stated), the Potency entry is “inactive”.
In the case of `CC1CCC2(O1)C(C)(C)CC(O[C@@H]1O[C@H](CO[C@@H]3OC[C@](O)(CO)[C@H]3O)[C@@H](O)[C@H](O)[C@H]1O)CC2(C)O` (some centres not stated), the Potency entry is “inactive”.
Turning to `CC1CC(O)C2(C)C(C(=O)O)=CCCC2C1(C)CCc1ccoc1` (configuration not stated), the Potency result is “inactive”.
In the case of `COc1cc([C@H]2OC[C@]3(OC(C)=O)[C@@H](c4ccc(O[C@@H]5O[C@H](CO)[C@@H](O)[C@H](O)[C@H]5O)c(OC)c4)OC[C@H]23)ccc1O`, the Potency entry is “inactive”.
In the case of `COc1ccccc1[C@@H]1C2=C(CC(C)(C)CC2=O)Nc2n[nH]c(C(F)(F)F)c21`, the Potency result is “inactive”.
Regarding `Cc1c(N2C(=O)c3ccc(C(=O)O)cc3C2=O)c(=O)n(-c2ccccc2)n1C`, the Potency result is “inactive”.
Take `COc1cc(/C=C/C(=O)OC2CC(C)=C(C(=O)O)/C2=C/CO[C@@H]2O[C@H](CO)[C@@H](O)[C@H](O)[C@H]2O)ccc1O` (some centres not stated): the Potency entry was “inactive”.
